Measured values published in PubChem BioAssay (NCI).
The panel holds about 79,000 compounds, 15% with a hit somewhere; the sample as a whole holds those more often. Activity calls are given as the source filed them. Cut-off read from the data, not from the text of the source: active = growth inhibition above about 70%; inactive = the rest.

Experiments:
[1] = NCI Yeast Anticancer Drug Screen. Data for the rad52 strain (AID 147);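 note: 0% = growth of vehicle-treated control cultures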; settings: S. cerevisiae rad52 mutant growth inhibition, stronger effect = higher value
Procedure, shortened: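 DNA repair-defective yeast; compound exposure; growth scored against vehicle controls.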

[2] = NCI Yeast Anticancer Drug Screen. Data for the wt1 strain (AID 149);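 note: 0% = growth of vehicle-treated wt1 cultures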; settings: S. cerevisiae wt1 strain (SPY 50644) growth inhibition, stronger effect = higher value
Procedure, shortened: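 Growth inhibition read against vehicle controls after compound exposure of the wt1 yeast strain.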

[3] = NCI Yeast Anticancer Drug Screen. Data for the rad50EPP+ strain (AID 151);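 note: 0% = growth of vehicle-treated control cultures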; settings: S. cerevisiae rad50 mutant strain, stronger effect = higher value
Procedure, shortened: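 rad50EPP+ yeast treated with test compounds. Readout: growth vs vehicle control.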

[4] = NCI Yeast Anticancer Drug Screen. Data for the mgt1 strain (AID 153); settings: S. cerevisiae mgt1 mutant growth inhibition, stronger effect = higher value
Procedure, shortened: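 Growth inhibition relative to vehicle controls was scored for the mgt1 yeast strain after compound exposure.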

[5] = NCI Yeast Anticancer Drug Screen. Data for the rad50 strain (AID 155);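 note: 0% = growth of vehicle-only cultures of the same strain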; settings: S. cerevisiae rad50 strain growth inhibition, stronger effect = higher value
Procedure, shortened: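 Readout: growth inhibition relative to vehicle-treated cultures. Compound exposure was carried out in a genetically defined yeast strain deficient in DNA damage repair.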

[6] = NCI Yeast Anticancer Drug Screen. Data for the mec2-1 strain (AID 157); settings: S. cerevisiae mec2-1 strain, stronger effect = higher value
Procedure, shortened: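 Growth inhibition is read against vehicle-treated controls after compound exposure of the mec2-1 yeast strain, which is defective in DNA damage repair or cell cycle control.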

[7] = NCI Yeast Anticancer Drug Screen. Data for the rad14 strain (AID 159);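 note: 0% = growth of vehicle-treated control cultures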; settings: S. cerevisiae rad14 strain growth inhibition, stronger effect = higher value
Procedure, shortened: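 Growth inhibition vs vehicle controls; genetically altered yeast strain (DNA damage repair defect) treated with test compounds.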

[8] = NCI Yeast Anticancer Drug Screen. Data for the sgs1 mgt1 strain (AID 161);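 note: 0% = growth of cultures given vehicle only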; settings: S. cerevisiae sgs1 mgt1 strain, stronger effect = higher value
Procedure, shortened: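 Growth of a repair-deficient yeast mutant was monitored after compound treatment and expressed as inhibition relative to vehicle-treated cultures.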

[9] = NCI Yeast Anticancer Drug Screen. Data for the CLN2oe strain (AID 163);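 note: 0% = growth of vehicle-only control cultures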; settings: S. cerevisiae CLN2oe strain, stronger effect = higher value
Procedure, shortened: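 Compound-treated yeast; growth vs vehicle ctrl = % inhibition. Genetically altered strain (cell-cycle control).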

[10] = NCI Yeast Anticancer Drug Screen. Data for the cln2 rad14 strain (AID 165);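 note: 0% = growth equal to vehicle treated cultures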; settings: S. cerevisiae cln2 rad14 strain, stronger effect = higher value
Procedure, shortened: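 Growth inhibition, relative to vehicle-treated controls, is the read-out. The test organism is a yeast strain with defined genetic alterations, cln2 rad14.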

[11] = NCI Yeast Anticancer Drug Screen. Data for the bub3 strain (AID 167); settings: S. cerevisiae bub3 mutant strain, stronger effect = higher value
Procedure, shortened: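 Readout: yeast growth inhibition, expressed relative to vehicle-only wells. The test organism is a mutant strain from a panel with lesions in DNA repair or checkpoint genes.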

[12] = NCI Yeast Anticancer Drug Screen. Data for the wt2 strain (AID 169);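 note: 0% = growth of vehicle-treated yeast cultures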; settings: S. cerevisiae wt2 strain growth inhibition, stronger effect = higher value
Procedure, shortened: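 Compound exposure of yeast; growth compared with vehicle controls; inhibition reported.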

[13] = NCI Yeast Anticancer Drug Screen. Data for the mlh1 strain (AID 171);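 note: 0% = growth of vehicle-treated control cultures of the same strain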; settings: S. cerevisiae mlh1 strain growth inhibition, stronger effect = higher value
Procedure, shortened: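 Compounds are applied to a genetically altered yeast strain, and its growth is compared with that of vehicle-treated cultures to give percent inhibition.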

[14] = NCI Yeast Anticancer Drug Screen. Data for the sgs1 strain (AID 173);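 note: 0% = growth of vehicle-only control cultures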; settings: S. cerevisiae sgs1 mutant, stronger effect = higher value
Procedure, shortened: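 Compounds applied to genetically altered yeast; growth compared with vehicle-treated cultures to give % inhibition.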

[15] = NCI Yeast Anticancer Drug Screen. Data for the mlh1 rad18 strain (AID 175); settings: S. cerevisiae mlh1 rad18 strain growth inhibition, stronger effect = higher value
Procedure, shortened: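 Cells of a genetically altered yeast strain, deficient in DNA damage repair, were treated with compound. Their growth was then compared with that of vehicle-treated cultures to give inhibition.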

[16] = NCI Yeast Anticancer Drug Screen. Data for the rad18 strain (AID 177); settings: S. cerevisiae rad18 mutant growth inhibition, stronger effect = higher value
Procedure, shortened: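 Compounds are applied to a repair-deficient yeast strain, and growth is compared with that of vehicle-treated cultures to give percent inhibition.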

[17] = at 5.0 µM (retest, dose inferred, filed as 0.5)
[18] = at 50.0 µM (retest, dose inferred, filed as 5.0)

Measured: growth inhibition

CCCCCCCCCCCCOCCOCCOCC(N)=O
inactive: [1]; at 1.2 µM 15% | [1]; at 3.7 µM -11% | [1]; at 11.0 µM 1% | [2]; at 1.2 µM -39% | [2]; at 3.7 µM -39% | [2]; at 11.0 µM -41% | [3]; at 1.2 µM -14% | [3]; at 3.7 µM -20% | [3]; at 11.0 µM -11% | [3]; at 33.0 µM 10% | [4]; at 1.2 µM 9% | [4]; at 3.7 µM -8% | [4]; at 11.0 µM -10% | [5]; at 1.2 µM 6% | [5]; at 3.7 µM -1% | [5]; [17] 36% | [5]; at 11.0 µM 10% | [5]; [18] 36% | [6]; at 1.2 µM -6% | [6]; at 3.7 µM -6% | [6]; [17] 39% | [6]; at 11.0 µM 16% | [6]; [18] 29% | [7]; at 1.2 µM -9% | [7]; at 3.7 µM -11% | [7]; at 11.0 µM -17% | [8]; [17] 5% | [9]; at 1.2 µM -15% | [9]; at 3.7 µM -18% | [9]; at 11.0 µM -13% | [10]; [17] 61% | [11]; at 1.2 µM -6% | [11]; at 3.7 µM 1% | [11]; [17] 21% | [11]; at 11.0 µM -13% | [12]; at 1.2 µM -26% | [12]; at 3.7 µM -20% | [12]; at 11.0 µM -12% | [13]; at 1.2 µM -12% | [13]; at 3.7 µM -12% | [13]; at 11.0 µM 6% | [14]; at 1.2 µM -12% | [14]; at 3.7 µM -15% | [14]; at 11.0 µM -5% | [15]; [17] 26% | [15]; [18] 43% | [16]; at 1.2 µM -18% | [16]; at 3.7 µM -31% | [16]; at 11.0 µM -18%
active: [1]; at 33.0 µM 97% | [1]; at 100.0 µM 96% | [2]; at 33.0 µM 95% | [2]; at 100.0 µM 94% | [3]; at 100.0 µM 80% | [4]; at 33.0 µM 97% | [4]; at 100.0 µM 96% | [5]; at 33.0 µM 97% | [5]; at 50.0 µM 91.2% | [5]; at 100.0 µM 95% | [6]; at 33.0 µM 97% | [6]; at 50.0 µM 92.5% | [6]; at 100.0 µM 95% | [7]; at 33.0 µM 97% | [7]; at 100.0 µM 94% | [8]; [18] 98% | [8]; at 50.0 µM 93.3% | [9]; at 33.0 µM 96% | [9]; at 100.0 µM 93% | [10]; [18] 97% | [10]; at 50.0 µM 89.5% | [11]; at 33.0 µM 97% | [11]; [18] 97% | [11]; at 50.0 µM 91.5% | [11]; at 100.0 µM 94% | [12]; at 33.0 µM 97% | [12]; at 100.0 µM 96% | [13]; at 33.0 µM 93% | [13]; at 100.0 µM 96% | [14]; at 33.0 µM 96% | [14]; at 100.0 µM 94% | [15]; at 50.0 µM 91.1% | [16]; at 33.0 µM 97% | [16]; at 100.0 µM 95%

NC(CS)C(=O)NCCNc1ccc(NCCNC(=O)C(N)CS)c2c1C(=O)c1c(O)ccc(O)c1C2=O (stereo unspecified)
active: [1]; at 11.0 µM 73% | [1]; at 33.0 µM 80% | [3]; at 33.0 µM 80% | [4]; at 33.0 µM 86% | [5]; [17] 75% | [5]; at 11.0 µM 81% | [5]; at 33.0 µM 85% | [5]; [18] 88% | [5]; at 50.0 µM 79.2% | [6]; at 33.0 µM 86% | [6]; [18] 89% | [6]; at 50.0 µM 76% | [7]; at 33.0 µM 81% | [8]; at 50.0 µM 78.7% | [9]; at 33.0 µM 84% | [10]; at 50.0 µM 74.2% | [11]; at 33.0 µM 81% | [12]; at 33.0 µM 81% | [13]; at 33.0 µM 85% | [14]; at 33.0 µM 84% | [15]; [18] 80% | [15]; at 50.0 µM 72.5% | [16]; at 33.0 µM 84%
inactive: [1]; at 1.2 µM -10% | [1]; at 3.7 µM 58% | [1]; at 100.0 µM 48% | [2]; at 1.2 µM -42% | [2]; at 3.7 µM -25% | [2]; at 11.0 µM -67% | [2]; at 33.0 µM 45% | [2]; at 100.0 µM 68% | [3]; at 1.2 µM -4% | [3]; at 3.7 µM 46% | [3]; at 11.0 µM 67% | [3]; at 100.0 µM 54% | [4]; at 1.2 µM 7% | [4]; at 3.7 µM 18% | [4]; at 11.0 µM 23% | [4]; at 100.0 µM 62% | [5]; at 1.2 µM 33% | [5]; at 3.7 µM 67% | [5]; at 100.0 µM 62% | [6]; at 1.2 µM -42% | [6]; at 3.7 µM -26% | [6]; [17] 2% | [6]; at 11.0 µM -11% | [6]; at 100.0 µM 65% | [7]; at 1.2 µM -55% | [7]; at 3.7 µM -47% | [7]; at 11.0 µM -43% | [7]; at 100.0 µM 57% | [8]; [17] 6% | [8]; [18] -32% | [9]; at 1.2 µM -4% | [9]; at 3.7 µM 4% | [9]; at 11.0 µM -10% | [9]; at 100.0 µM 56% | [10]; [17] 20% | [10]; [18] -57% | [11]; at 1.2 µM -29% | [11]; at 3.7 µM -21% | [11]; [17] 13% | [11]; at 11.0 µM -34% | [11]; [18] -54% | [11]; at 50.0 µM 68.2% | [11]; at 100.0 µM 51% | [12]; at 1.2 µM -19% | [12]; at 3.7 µM -57% | [12]; at 11.0 µM -63% | [12]; at 100.0 µM 64% | [13]; at 1.2 µM -34% | [13]; at 3.7 µM -35% | [13]; at 11.0 µM -33% | [13]; at 100.0 µM 62% | [14]; at 1.2 µM -23% | [14]; at 3.7 µM -36% | [14]; at 11.0 µM -27% | [14]; at 100.0 µM 63% | [15]; [17] 13% | [16]; at 1.2 µM 3% | [16]; at 3.7 µM -10% | [16]; at 11.0 µM -8% | [16]; at 100.0 µM 61%
